# Screening results: PubChem BioAssay, National Center for Advancing Translational Sciences (NCATS)
# Pf growth 48h: Primary qHTS for delayed death inhibitors of the malarial parasite plastid, 48 hour incubation. P. falciparum luciferase growth in erythrocytes, 48 h. Potency, µM (doses to about 28.7 µM), for the others: at the highest dose activity change, negative = inhibition, actives largely listed as inhibitors. 310,000 tested, 5.9% active. AID 504832, 2011; active means well fitted inhibition curve with a large enough effect; inconclusive means small, poorly fitted or top-dose-only effect, or another doubt; inactive means no such curve, though single readings can be large or run the other way; further: potency means the concentration at half of the fitted maximal effect; on the % scale 0 is the no-effect control and ±100 the full control effect
#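 Cell-based growth assay: transgenic P. falciparum expressing firefly luciferase, cultured in red cells within RPMI 1640 containing 0.5% w/v Albumax, 24 mM bicarbonate and gentamycin. A drop in luciferase activity indicates inhibition.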
# Pf growth 96h: Primary qHTS for delayed death inhibitors of the malarial parasite plastid, 96 hour incubation. AID 504834, 2011. Potency, µM (top dose mostly 28.7 µM), inactives show at the top dose activity change, negative = inhibition, hits mostly inhibitors. P. falciparum luciferase reporter growth, 96 h. 320,000 tested, 6.9% active; active means well fitted inhibition curve with a large enough effect; inconclusive means small, poorly fitted or top-dose-only effect, or another doubt; inactive means no such curve, though single readings can be large or run the other way; further: potency means the concentration at half of the fitted maximal effect; on the % scale 0 is the no-effect control and ±100 the full control effect
#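 P. falciparum expressing integrated firefly luciferase grown in erythrocytes (2% hematocrit, 0.05% parasitemia final) with compounds for 96 hours at 37 C, 5% CO2. Growth inhibition read as loss of luminescence after adding luciferase detection reagent.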
# SARS PLpro yeast: qHTS of Yeast-based Assay for SARS-CoV PLP. S. cerevisiae expressing SARS-CoV PLpro, growth rescue. Potency, µM (titrated, usually from 32.9 µM), for the others: at the top dose activity, positive = growth rescue, hits mostly activators. 330,000 tested, 0.19% active; further: potency means the concentration at half of the fitted maximal effect; 0% is about no effect; nearly all actives have a fitted effect of over 55% in size
# Shiga inhibitor: A qHTS for Small Molecule Inhibitors of Shiga Toxin. inhibition, % at 38.7 µM. AID 2315, 2010. Vero cells, Shiga toxin protein synthesis inhibition reporter. 290,000 tested, 9.2% active; in the data active means inhibition mostly above about 28%, no sharp cut-off; inactive means mostly below about 43%; further: 0% is about no effect
# CHX counter: Cycloheximide Counterscreen for Small Molecule Inhibitors of Shiga Toxin. cell reporter, cycloheximide protein synthesis inhibition counterscreen. max response, %. 300,000 tested, 12% active. AID 2314, 2010; in the data active means max response mostly above about 13%, no sharp cut-off; inactive means mostly below about 14%; further: read at 38.3 µM for the half of the compounds with a filed dose; 0% is about no effect
# NS1 function inh: qHTS Assay for Inhibitors of Influenza NS1 Protein Function | 270,000 tested, 0.4% active | AID 2326, 2010 | Potency, µM (highest dose often 46.1 µM), for inactives: at the highest dose activity, positive = more growth; further: potency means the concentration at half of the fitted maximal effect; actives are rising curves; nearly all actives have a fitted effect of over 50% in size
#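 S. cerevisiae expressing influenza A NS1, grown in glucose, washed, then diluted 1:100 into pH 6.0 -URA galactose medium with 23 nl compound. Growth recovery read as OD600; NS1-free strain serves as control.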
# * hit, by the source's call; u = inconclusive; x = not tested or not shown; + = active, no number; ! = not active in a repeat; [ ] = remark or other dose. Only some compounds are listed: those with a hit (about 21% of all), similar ones and a draw of the others. Unless noted, the call rests on the fitted dose curve.
SMILES,Pf growth 48h,Pf growth 96h,SARS PLpro yeast,Shiga inhibitor,CHX counter,NS1 function inh
C/C(CC(=O)Nc1ccc(Cl)c(C(F)(F)F)c1)=N\NC(=O)c1cccc(O)c1,12µM*,-1%,-9%,68*,44*,-21%
O=C(Nc1cccc(NC(=O)c2cccc(Cl)c2)c1)c1cccnc1,u,u,-3%,32,-2,-57%
Cc1ccc(NC(=O)Cc2noc3ccccc23)c(C)c1,25%,65%,-35%,32*,12,-7%
C/C(=N\NC(=O)c1ccc(OC2OCCOC2Oc2ccc(C(=O)N/N=C(\C)c3ccncc3)cc2)cc1)c1ccncc1 (stereo unspecified),1.7µM*,u,-1%,-7,-3,3%
O=C1/C(=C/c2ccc(C(=O)O)cc2)CCC/C1=C\c1ccc(C(=O)O)cc1,2.1µM*,1.5µM*,15%,-1,-3,23%
CN(Cc1ccco1)C(=O)CN1C(=O)NC(c2ccccc2)(c2ccccc2)C1=O,u,u,-5%,x,x,x
O=C(c1ccc2c(c1)OCO2)N1CCC2(CC1)Oc1ccc(F)cc1C(=O)C21CC(c2ccc(Cl)cc2)=NO1 (stereo unspecified),-22%,-4%,0%,-5,-3,1%
CCCCOC(=O)c1ccc(NC(=O)C2CCCO2)cc1 (stereo unspecified),63%,x,-5%,67*,36*,0%
CC(NC(=O)c1cnc2ccccc2n1)c1ccccc1 (stereo unspecified),u,-28%,-2%,41,23*,-3%
O=C1/C(=C/Nc2cccc([N+](=O)[O-])c2)CCc2ccccc21,203%,u,-18%,29,81*,-3%
COc1ccc(-c2sc(Nc3ccccc3)n[n+]2-c2ccccc2)cc1Br,u,u,3%,x,x,x
CCCNC(=O)C(Cc1ccc(Br)cc1)NC(=O)c1ccc(C#N)cc1 (stereo unspecified),-27%,29%,0%,x,x,x
COc1ccc(C2c3c(oc4c(C)cc(C)cc4c3=O)C(=O)N2Cc2cccnc2)cc1OC (stereo unspecified),0%,9.3µM*,-9%,-33,-5,-1%
CN1CCC(=O)N(CCSc2ccc(Br)cc2)CC1,0%,32%,-1%,50*!,21*!,4%
CCOC(=O)c1cc(NC(=O)C2CCCO2)cc(C(=O)OCC)c1 (stereo unspecified),24%,23%[5.75 µM],4%,-7,1,-34%
COc1ccc2ccccc2c1-c1csc(N)n1,11%,u,0%,3,13,2%
c1ccc(-c2noc(CSc3nnc(Cc4cccs4)n3-c3ccccc3)n2)cc1,u,0%,-2%,-4,-3,-3%
CCS(=O)(=O)c1ncc(Cl)c(C(=O)Nc2ccc(C)cc2)n1,15%,0%,-11%,-12,-4,-48%
O=C(CN1CCCCC1)Nc1ccc(N2CCCCCC2)cc1,u,24%,0%,44,17*,0%
N#Cc1ccc2nc3c(nc2c1)CCCC3,4%,u,0%,3,0,6%
Cc1c(C(=O)N2CC[C@@H](N3CCC(O)CC3)[C@H](O)C2)[nH]c2ccc(Cl)cc12,20%,u,-5%,-3,1,-3%
Cc1ccc2oc(C(=O)N3CCC(O)(c4ccccc4)CC3)c(C)c2c1,u,10µM*,-18%,18,12*,-22%
CC(C)(C)c1ccc(/C=C2/SC(N3CCCC3)=NC2=O)cc1,u,u,-2%,28,16,0%
COc1c(C)cccc1C(=O)Nc1ccc(CN2CCCCC2)cc1,x,u,-7%,56,37*,-2%
O=c1c2ccccc2nnn1COc1cccc(Cl)c1,97%,83%,-1%,124*,55*,-3%
SMILES,Pf growth 48h,Pf growth 96h,SARS PLpro yeast,Shiga inhibitor,CHX counter,NS1 function inh
COc1ccc(-c2csc(N(CCc3ccc(OC)c(OC)c3)C(=O)COc3ccccc3)n2)cc1,10µM*,11%,-2%,-4,5,u
CCOC(=O)c1c(C)oc2c1c(C=NCCO)c(O)c1ccccc12,u,13µM*,-1%,44,28*,-12%
Oc1ccc(Br)cc1CNc1cccc2cccnc12,u,9.3µM*,-26%,x,2,-115%
Cc1ccc(OCc2cc(C(=O)NCCc3cccnc3)no2)cc1C,4%,47%,-3%,51*,36*,-29%
CCC(CC)N1CCN(C(=O)c2cccc(Cl)c2)CC1,16%,13µM*,-7%,-2,1,-4%
Cc1cccc(NC(=O)Cn2cnc3c(oc4ccccc43)c2=O)c1C,21%,8%,0%,2,4,x
COc1cccc(CN2CC(C(=O)NCCCCc3ccccn3)CCC2=O)c1 (stereo unspecified),-26%,0%,-1%,-3,2,3%
O=C1C2CCN(CC2)[C@@H]1Cc1ccc2ccccc2c1O,0%,0%,7%,40*,33*,3%
c1ccc(C2CC(c3cccs3)=NN2c2ccccc2)cc1 (stereo unspecified),10µM*,10µM*,0%,94*,33*,1%
C/C(=N\NC(=O)c1cccs1)c1ccncc1,2%[0.00184 µM],-2%,1%,107*,36*,0%
CC(=O)Nc1ccc(N(C)C)cc1[N+](=O)[O-],2.6µM*,0%,5%,8,24,-4%
O=C(CSc1nnc2ccc(-c3cccnc3)nn12)Nc1ccccc1,-21%,u,x,x,x,x
C=CCN(c1ccccc1C(=O)O)S(=O)(=O)c1ccc(NC(=O)OC)cc1,2.3µM*,48%,1%,9,-3,u
CC(C)CC(c1nnnn1Cc1ccc(F)cc1)N1CCC(C(N)=O)CC1 (stereo unspecified),-22%,0%,0%,-6,-6,x
COc1ccccc1C(c1c(N)n(C)c(=O)n(C)c1=O)C(C)[N+](=O)[O-] (stereo unspecified),u,-4%,0%,94*,44*,-6%
CN(C)c1ccc(CNc2ccccn2)cc1,41%,3%,u,43*,27*,21%
COc1ccccc1-c1nc2ccc(Cl)cc2c(=O)n1O,-11%[0.00184 µM],3%,-1%,18,-3,3%
NC(=O)c1ccc(NC(=O)CN2CCN(c3ccccc3)CC2)cc1,3%,u,1%,x,-3,15%
Cc1cc(NC(=O)c2noc3c2CCCC3)nn1Cc1ccc(Cl)cc1,11%,-30%,2%,12,19,-43%
COc1ccc(OC)c(/C=C/C(=O)N2CCCc3ccccc32)c1,-7%,u,-6%,54,18,x
N#Cc1ccc(NC(=O)CN2C(=O)NC3(CCCC3)C2=O)cc1,17%,22%,6%,-3,-4,8%
CC(C)C1C(=O)CC(c2ccccc2)NC1c1ccccc1 (stereo unspecified),-28%,1.2µM*,1%,-9,-1,8%
COc1ccccc1C1CC(=O)Nc2cc(C)c(C)cc21 (stereo unspecified),-21%,13µM*,0%,x,2,28%
